Assays:
[1] = molecular target: Bromodomain-containing protein 4 (Homo sapiens) (UniProt O60885); settings: Compound concentration 20.0 uM, Protein concentration 2.0 uM, Result type QC Liability
[2] = molecular target: T1, Transcription intermediary factor 1-alpha (Homo sapiens) (UniProt O15164); settings: Compound concentration 20.0 uM, Protein concentration 2.0 uM, Result type QC Liability
T1 sequence (whole entry): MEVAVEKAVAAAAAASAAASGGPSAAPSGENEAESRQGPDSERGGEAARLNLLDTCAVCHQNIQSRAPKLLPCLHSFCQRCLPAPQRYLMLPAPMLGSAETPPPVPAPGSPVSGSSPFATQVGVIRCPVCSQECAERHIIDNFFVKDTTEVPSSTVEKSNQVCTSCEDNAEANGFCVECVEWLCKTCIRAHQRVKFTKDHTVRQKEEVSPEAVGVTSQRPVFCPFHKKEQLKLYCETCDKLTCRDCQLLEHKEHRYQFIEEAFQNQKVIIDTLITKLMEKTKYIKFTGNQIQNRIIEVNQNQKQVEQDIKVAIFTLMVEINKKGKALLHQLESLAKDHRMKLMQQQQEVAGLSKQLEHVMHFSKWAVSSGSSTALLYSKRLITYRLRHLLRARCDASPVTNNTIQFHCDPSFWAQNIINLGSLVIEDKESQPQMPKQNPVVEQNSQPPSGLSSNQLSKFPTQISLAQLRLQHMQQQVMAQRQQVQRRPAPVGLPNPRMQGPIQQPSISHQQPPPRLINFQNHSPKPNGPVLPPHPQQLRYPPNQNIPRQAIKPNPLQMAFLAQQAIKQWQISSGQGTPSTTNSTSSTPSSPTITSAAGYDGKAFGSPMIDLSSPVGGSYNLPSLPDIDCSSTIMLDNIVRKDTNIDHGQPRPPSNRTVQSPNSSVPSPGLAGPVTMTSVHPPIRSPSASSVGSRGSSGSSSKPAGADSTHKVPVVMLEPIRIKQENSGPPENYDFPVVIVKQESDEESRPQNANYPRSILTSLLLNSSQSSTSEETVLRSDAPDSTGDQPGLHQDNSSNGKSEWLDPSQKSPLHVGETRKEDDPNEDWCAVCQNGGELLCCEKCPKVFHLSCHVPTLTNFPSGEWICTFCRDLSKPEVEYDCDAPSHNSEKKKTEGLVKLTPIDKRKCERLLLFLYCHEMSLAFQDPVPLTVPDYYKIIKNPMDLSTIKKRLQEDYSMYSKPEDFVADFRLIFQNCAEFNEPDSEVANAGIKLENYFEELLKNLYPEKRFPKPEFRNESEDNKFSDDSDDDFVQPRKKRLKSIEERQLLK

Row | Structure (SMILES) | ΔTm [1] | ΔTm [2]
1 | O=C(Nc1ccc(OC(F)(F)Cl)cc1)c1cnc(N2CC[C@@H](O)C2)c(-c2cc[nH]n2)c1 | 0 °C | -3.05 °C
2 | CCO[C@@H](Cc1ccc(OCCc2ccc(OS(C)(=O)=O)cc2)cc1)C(=O)O | -0.9 °C | -3.53 °C
3 | O=C(O)c1cc(F)c2nc(N3[C@@H]4CC[C@H]3C[C@@H](OCc3c(-c5ccccc5OC(F)(F)F)noc3C3CC3)C4)sc2c1 | -7.4 °C | -1.62 °C
4 | N=C(N)NCCC[C@H](NC(=O)C(c1ccccc1)c1ccccc1)C(=O)NCc1ccc(CNC(N)=O)cc1 | 0.06 °C | 0.24 °C
5 | CP(C)(=O)c1ccc(CNC(=O)C2CCN(S(=O)(=O)c3cc(Cl)cc(Cl)c3)CC2)cc1 | -2.43 °C | 0.94 °C
6 | Cc1ncsc1-c1ccc(CNC(=O)[C@@H]2C[C@@H](O)CN2C(=O)[C@@H](NC(=O)C2(F)CC2)C(C)(C)C)c(OCCOc2ccc(CN3CCN(c4cc(-c5ccccc5O)nnc4N)CC3)cc2)c1 | 13.5 °C | 0 °C
7 | CC(C)(O)[C@H]1CC[C@H](Nc2ccc3ncc(-c4cccc(C(F)(F)F)c4)n3n2)CC1 | -0.97 °C | -1.82 °C
8 | NS(=O)(=O)c1ccc(Nc2nc(OCC3CCCCC3)c3nc[nH]c3n2)cc1 | 0.59 °C | -0.84 °C
9 | CN(C)C(=O)Cn1cc(-c2nc([C@@](C)(c3ccc(-c4cnc(N)nc4)cc3)C3CC3)no2)cn1 | -1.9 °C | 0.31 °C
10 | Cn1cnc(Cn2ccc3ccc(CNCc4[nH]c5ccccc5c4[C@@H]4NC(=O)c5ccc(O)cc54)cc32)c1 | -1.28 °C | 0.32 °C
11 | CO[C@H]1CC[C@H](N(c2cc(F)c(Oc3ncc(Cn4nccn4)cc3C(F)(F)F)cc2C(=O)O)C(=O)[C@H]2CC[C@H](C)CC2)CC1 | 0.94 °C | -0.09 °C
12 | COc1cc2c(NC3CCN(C(C)C)CC3)nc(C3CCCCC3)nc2cc1OCCCN1CCCC1 | -2.43 °C | -2.96 °C
13 | C[C@H](NC(=O)c1cc(Cl)ccc1Oc1ccc(F)cc1)c1ccc(C(=O)O)cc1 | -0.23 °C | -0.34 °C
